Test results from PubChem BioAssay AID504465 (National Center for Advancing Translational Sciences (NCATS), 2011).
The whole screen tested about 2,100 compounds, of which about 210 (10%) were called active. Another 53% or so got no clear call; they are omitted. The call rests on the fitted dose curve; in most records, active means well fitted inhibition curve with a large enough effect; inconclusive means small, poorly fitted or top-dose-only effect, or effect the other way; inactive means no such curve, though single readings can be large or run the other way. The list shows a part of the results.

assay: IN Cell qHTS Assay for Inhibitors of the mTORC1 Signaling Pathway in MEF (Tsc2-/-, p53-/-) Cells: Sytravon; conditions: phospho-rpS6 immunofluorescence, 24 h; series mostly up to 38.3 µM; activity, negative = inhibition: at the top concentration; further: nearly all actives have a fitted effect of over 60% in size
Description: NIH Molecular Libraries Probe Production Centers Network [MLPCN] NIH Chemical Genomics Center [NCGC] MLPCN Grant: NS059428-01 Assay Submitter (PI): Blenis, John; Hoffman, Greg; Harvard University NCGC Assay Overview: Thee mammalian target of rapamycin (mTOR) is an intracellular serine/threonine kinase Aberrant regulation of mTOR signaling plays a causative role in a number of human diseases, including cancer, benign tumors such as lymphangioleiomyomatosis (LAM) and Tuberous Sclerosis Complex (TSC), and metabolic diseases such as diabetes and obesity. This project aims to identify inhibitors of ribosomal protein S6 (rpS6) phosphorylation. The phosphorylation of rpS6 is a key event downstream of mTOR activation. The assay uses a phospho-specific antibody of phospho-rpS6 to detect inhibitors of mTOR activation. Mutations in the Tsc1 and Tsc2 genes are the underlying genetic lesions responsible for TSC, causing constitutive activation of the mTORC1 pathway and leading to profound effects on cell metabolism. Aberrant metabolism in cancer has recently received significant attention as a target to develop therapeutic agents in the treatment of cancer1. As Tsc2-/- cells have lost the ability to respond to energy and growth factor deprivation, these cells are unable to properly down regulate cellular biosynthetic processes in response to metabolic stress, and are thus extremely sensitive to glucose deprivation-induced death.2 A central goal of this project is to explore the unique cell survival and metabolic properties of cells with Tsc1 or Tsc2 by screening for compounds that selectively target the Tsc2-/- MEFs by screening both Tsc2-/- and WT MEF cell lines. We hope to better understand these aspects of TSC physiology in order to exploit them for therapeutic benefit.
NCGC IN Cell Assay Protocol: For quantitative high throughput analysis of mTORC1 signaling, we developed a cell-based assay for immuno-fluorescence based detection of rpS6 phosphorylation on the Acumen Explorer that will be used a platform for the primary small molecule screen. Mouse embryonic fibroblasts (MEFs) are cultured in 1536-well plates using DMEM + 10% FBS. Twenty-four hrs after plating, test compounds (solubilized in DMSO) are delivered and incubated with the cells for 24 hrs at 37 degree Celsius. Following the incubation, media with compound is aspirated and the cells are fixed in 4% paraformaldehyde (PFA) containing PBS + 0.2% TX-100. Next, PFA is aspirated, cells are washed two times with PBS plus 0.2% TX-100 and the cells are blocked for 1 hr at room temperature (blocking buffer: LiCOR Blocking Buffer plus 0.2% TX-100). This is followed by aspiration and staining with Alexa-488 conjugated-phospho-rpS6 Ser235/236 antibody for 2 hours at room temperature (Cell Signaling Technology # 4803, 1:50 dilution in blocking buffer). Cells are washed two times with PBS plus 0.2% TX-100, and stained with 10 uM propidium iodide (PI) for 20-25 minutes for cell number measurement (1:500 dilution of Hoescht staining is also added for IN Cell imaging). Active wells which are selected (based on Acumen results) are imaged on the IN Cell 1000 (GE Healthcare) using the D360/40X and HQ480/40X excitation filters for the Hoechst and Alexa-488 cytoplasmic stains, respectively. The fluorescence emission filters used were HQ460/40M and HQ535/50M for the Hoechst and Alexa-488 cytoplasmic stains, respectively. The normalized phospho-S6 staining is calculated as the ratio of […] for the single concentration rapamycin control (7.5 nM) and DMSO columns. […] Inhibition of the pathway is defined based on the normalized phospho-S6 intensity in rapamycin treated cells. Each treatment is reported as the % positive cells in the well, where thresholds are defined by selecting wells with the highest and lowest signal and differentiating between the % non-active and % active populations. […]
Potency means the concentration at half of the fitted maximal effect.

Structure (SMILES) | activity, negative = inhibition | Potency
COc1ccc(NC(=O)CSc2nc3ccccc3n2Cc2cccc(OC)c2)cc1 |  | 11.7 µM (active)
O=C(NCC1CCN(Cc2cccc(F)c2)CC1)c1cc2ccc3cccnc3c2[nH]1 | -23.5% (inactive) | 
COc1ccccc1NCc1cccn1-c1nnc(N2CCOCC2)s1 | -15% (inactive) | 
CCOc1ccc(NC(=O)Cn2c(=O)n(CCCCCC(=O)NCc3ccccc3)c(=O)c3sccc32)cc1 | -82.5% (inactive) | 
O=c1c2ccccc2n(Cc2cccc(F)c2)c(=O)n1Cc1ccccc1Cl | -28.4% (inactive) | 
O=C(CC1(O)C(=O)N(Cc2ccccc2)c2ccc(Br)cc21)c1ccccc1 (centres undefined) |  | 16.5 µM (active)
CCOC(=O)Cn1c(=O)c2c(nc(N3CCOCC3)n2Cc2ccccc2)n(C)c1=O |  | 8.26 µM (active)
Cc1ccc(C)c(NC(=O)CSc2cn(CC(=O)N3CCCC3)c3ccccc23)c1 | -2.42% (inactive) | 
COc1ccc(OCc2nc3c4c(-c5ccccc5)c(-c5ccccc5)oc4ncn3n2)cc1 |  | 4.14 µM (active)
CCN1CCc2nc3sc(C(=O)Nc4cccc(Cl)c4C)c(N)c3cc2C1 | -19.2% (inactive) | 
COC(=O)COc1ccc(-c2nnc(Nc3ccc(O)cc3)c3ccccc23)cc1 | -15.2% (inactive) | 
COC(=O)c1scc(-c2ccc(C)cc2)c1S(=O)(=O)Nc1cc(Cl)ccc1C | -2.27% (inactive) | 
Cc1ccc(N2CC(C(=O)NCCS(=O)(=O)N3CCN(c4ccccc4F)CC3)CC2=O)cc1 (centres undefined) | 1.3% (inactive) | 
COc1cc(C2CC(=O)c3c([nH]c(C(=O)OC4CCCCC4)c3C)C2)cc(OC)c1OC (centres undefined) | -21.9% (inactive) | 
Cc1ccc2nc(N3CCC(C(=O)N4CCN(c5cccc(Cl)c5)CC4)CC3)[nH]c2c1 | 10.7% (inactive) | 
CC(=O)c1ccc(C(=O)N(CCCN(C)C)c2nc3c(C)c(C)ccc3s2)cc1 |  | 14.7 µM (active)
CCOCCc1nn2c(=O)cc(COC(=O)c3ccc(NC(=O)c4cccs4)cc3)nc2s1 | -7.25% (inactive) | 
COc1ccc(CC(=O)Nc2sc3c(c2C(=O)Nc2ccccc2)CCCCC3)cc1 |  | 9.27 µM (active)
Cc1ccccc1S(=O)(=O)Cc1ccc(C(=O)N2CCN(c3cccc(Cl)c3)CC2)o1 | -13.2% (inactive) | 
CCN(CC)CCCNc1ncnc2c1cnn2-c1ccc(C)c(C)c1 | 6.25% (inactive) | 
Cc1cc(-c2ccc(C)c(S(=O)(=O)N3CCOc4ccc(Cl)cc43)c2)on1 | -4.75% (inactive) | 
O=C(Nc1cc(Cl)cc(Cl)c1)c1ccc(F)c(S(=O)(=O)N2CCCCCC2)c1 | 6.25% (inactive) | 
CCC(=O)Nc1cc(-c2nc3cc(C)cc(C)c3o2)ccc1C | -20.3% (inactive) | 
CCN(CC)CCn1c(=N)n(CC(O)COc2ccccc2C)c2ccccc21 (centres undefined) |  | 5.85 µM (active)
COc1ccccc1C1C(C(=O)Nc2ccccc2)=C(C)Nc2nc(-c3ccccc3)nn21 (centres undefined) | 45.8% (inactive) | 

Structure (SMILES) | activity, negative = inhibition | Potency
CCS(=O)(=O)c1ncc(Cl)c(C(=O)N(Cc2ccccc2)c2ccc(OC)cc2)n1 |  | 3.29 µM (active)
CCc1nnc(NC(=O)c2nc(S(=O)(=O)Cc3cccc(C)c3)ncc2Cl)s1 |  | 9.27 µM (active)
CCCN(C(=O)Cn1ncc2c([nH]c3ccc(C)cc32)c1=O)c1ccccc1C | 1.08% (inactive) | 
CCOc1ccc(S(=O)(=O)Nc2cc(Cl)ccc2OC)c2cccnc12 | -6.32% (inactive) | 
CC(C)c1nn2c(=O)cc(COC(=O)c3ccc(NC(=O)c4cccs4)cc3)nc2s1 | 0% (inactive) | 
O=S(=O)(c1ccc(-c2csc(=Nc3ccc(OC(F)(F)Cl)cc3)n2CCCO)cc1)N1CCCC1 |  | 1.85 µM (active)
CC(C)OCCCNC(=O)CCCN1C(=O)CCn2nc(-c3cccn3C)cc21 | -0.543% (inactive) | 
CCOC(=O)c1c(C)oc2ncnc(Nc3cc(Cl)ccc3OC)c12 | -1.76% (inactive) | 
CC(CNC(=O)c1ccc2nc(CCc3ccccc3)oc2c1)c1ccccc1 (centres undefined) | -0.769% (inactive) | 
O=C(Nc1ccc(C(F)(F)F)cc1)C1CCCN(S(=O)(=O)c2cccc3cccnc23)C1 (centres undefined) | -23.6% (inactive) | 
Cc1noc2ncnc(N3CCN(c4ccccc4F)CC3)c12 | -0.0728% (inactive) | 
CNS(=O)(=O)c1cn(CC(=O)N2CCN(c3cccc(Cl)c3)CC2)cc1S(=O)(=O)NC | -5.97% (inactive) | 
CC(=O)c1ccc(NC(=O)CC2Nc3cccc4cccc(c34)NC2=O)cc1 (centres undefined) | 19% (inactive) | 
CC(C)(C)C1CCc2c(sc(NC(=O)c3cccc(Cl)c3)c2C(N)=O)C1 (centres undefined) |  | 7.36 µM (active)
Cc1ccc(-n2c(=O)c3ccc(C(=O)NCc4ccco4)cc3n(Cc3ccc(Cl)cc3)c2=O)cc1 |  | 16.5 µM (active)
CCOC(=O)c1cc(-c2ccccc2)n(CCC(=O)Nc2ccc(C(F)(F)F)cc2)c1C | 0% (inactive) | 
CCOc1ccc(Nc2nc(N)c(C(=O)c3ccccc3Cl)s2)cc1 | 1.3% (inactive) | 
COc1ccccc1NC(=O)C1=C(C)Nc2nc(-c3ccco3)nn2C1c1cccc(C)c1 (centres undefined) | -49.1% (inactive) | 
CC1CCCCN1CCCNC(=O)c1cc(Sc2cccc(Cl)c2)nc2ccccc12 (centres undefined) | 6.25% (inactive) | 
CCSc1ccccc1C(=O)Nc1ccc(-c2nc3ccccc3s2)c(O)c1 |  | 4.65 µM (active)
CC(C)c1ccc(NC(=O)c2cc(S(=O)(=O)NCCc3ccccc3)ccc2F)cc1 | 6.25% (inactive) | 
CCc1c(C)nc2nc(-c3ccccc3)nn2c1NCc1ccc(C)cc1 | -13.9% (inactive) | 
CCOc1ccc(CNC(=O)CCCc2cn(C)c3ccccc23)cc1OC | 6.25% (inactive) | 
COc1ccc(OC)c(NC2=C(c3ccccc3)C(=O)c3ccccc32)c1 | -54.5% (inactive) | 
